ATXN viability – cell viability loss in ATXN counter-screen; Potency, µM (doses to about 56.7 µM), actives largely listed as cytotoxic; 400,000 compounds, 0.49% hits; S2 cells (HEK-293 line with an ATXN2-luciferase reporter) viability, CellTiter-Fluor protease fluorescence, 24 h; AID 651635; note: potency is the fitted concentration of half-maximal effect; nearly all actives have a fitted effect of over 40% in size
IL-1B inflam inh – inhibitors of inflammasome signaling (IL-1 beta secretion); THP-1 LPS/ATP IL-1B secretion, AlphaLISA, 16 h; stronger effect = lower value; activity change, % at 57.5 µM; 360,000 compounds, 4.7% hits; in the data active = activity change below about -50%; inconclusive = mostly about -30% to -49%; note: % is set by controls: 0 for no effect and ±100 for the full control effect
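Secreted IL-1B measured by AlphaLISA bead assay after 16 h compound exposure of THP-1 cells; compounds (final up to 57.5 uM) added 1 h before LPS (250 ng/mL) and ATP (1.25 mM) stimulation; lower signal means less secretion.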
USP1 inh – inhibitors of human USP1/UAF1 deubiquitinase; recombinant USP1/UAF1, Ub-Rhodamine cleavage fluorescence; 390,000 compounds, 0.23% hits; O94782; AID 743255; Potency, µM (highest dose often 57.1 µM), for inactives: at the top dose activity change, negative = inhibition, hits mostly inhibitors; note: potency is the fitted concentration of half-maximal effect; % is set by controls: 0 for no effect and ±100 for the full control effect; nearly all actives have a fitted effect of over 60% in size
Target sequence (O94782 whole entry, looked up): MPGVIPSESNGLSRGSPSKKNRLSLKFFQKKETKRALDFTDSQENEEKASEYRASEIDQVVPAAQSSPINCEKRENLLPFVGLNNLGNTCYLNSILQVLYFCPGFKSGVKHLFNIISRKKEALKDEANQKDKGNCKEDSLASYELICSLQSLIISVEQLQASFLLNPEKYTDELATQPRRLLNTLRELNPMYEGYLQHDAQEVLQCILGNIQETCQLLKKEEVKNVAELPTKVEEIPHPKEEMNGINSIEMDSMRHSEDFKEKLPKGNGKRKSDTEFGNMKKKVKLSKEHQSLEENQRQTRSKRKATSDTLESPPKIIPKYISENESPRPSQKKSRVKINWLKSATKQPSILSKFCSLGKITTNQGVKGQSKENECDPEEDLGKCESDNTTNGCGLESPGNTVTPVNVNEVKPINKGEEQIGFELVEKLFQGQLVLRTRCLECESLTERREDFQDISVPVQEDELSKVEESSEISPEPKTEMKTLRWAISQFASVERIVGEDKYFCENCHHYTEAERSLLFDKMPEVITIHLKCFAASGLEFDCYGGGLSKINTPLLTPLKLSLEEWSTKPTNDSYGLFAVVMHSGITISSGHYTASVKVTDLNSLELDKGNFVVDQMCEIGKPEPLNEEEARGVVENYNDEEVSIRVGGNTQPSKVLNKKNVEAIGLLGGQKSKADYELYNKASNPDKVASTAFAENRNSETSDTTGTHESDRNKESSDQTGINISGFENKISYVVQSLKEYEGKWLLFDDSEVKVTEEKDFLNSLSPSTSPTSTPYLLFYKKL
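In this screen, compounds sit with the deubiquitinase complex (1nM) for 15 min at room temperature before Ub-Rho is added at 150nM final. Fluorescence rise is then followed for 6 reads every 60 seconds.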
ATXN2 expr inh – inhibitors of ATXN2 expression; HEK-293 ATXN2-luciferase reporter, luminescence, 24 h; Potency, µM (top dose mostly 57 µM), for the others: at the top dose activity change, negative = inhibition, hits mostly inhibitors; 360,000 compounds, 0.72% hits; note: potency is the fitted concentration of half-maximal effect; % is set by controls: 0 for no effect and ±100 for the full control effect; nearly all actives have a fitted effect of over 55% in size
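qHTS (up to 57 uM final) was run with 24 h compound exposure of reporter cells at 37 °C. Each well was multiplexed: SteadyGlo luminescence measured ATXN2-luciferase expression after a fluorogenic Gly-Phe-AFC viability readout (25 uM final).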
USP2a block – USP2a (human) protease inhibition | Potency, µM (highest dose often 38.3 µM), for inactives: top-dose activity change, negative = inhibition, actives largely listed as inhibitors | 330,000 compounds, 0.01% hits | USP2 core, Ub-CHOP2 coupled fluorogenic reporter, 485/531 | AID 463254;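 note: potency is the fitted concentration of half-maximal effect; plate controls were DMSO wells for no effect and full inhibition by NEM control for full effect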
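USP2 core (10nM final) preincubated 30min RT with compound in 20mM Tris-HCl pH 8.0, 2mM CaCl2, 2mM beta-mercaptoethanol, 0.05% CHAPS; 25nM Ub-CHOP2 plus 25nM reporter substrate added, fluorescence (Ex485/Em531) read after 60min.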
* marks the source's active call; other numbers are inactive results. Rows were chosen to be rich in hits. Some 4.8% of all compounds tested hit in one or more screens of this group. Unless noted, calls come from the whole dose curve; as a rule, active = well fitted curve in the direction sought with a large enough effect; inconclusive = small, poorly fitted or top-dose-only effect, or another doubt; inactive = no such curve, though single readings can be large; an effect the other way counts as inactive or inconclusive.

How did CC1CC(=O)N(CC(=O)Nc2ccc(OC(F)(F)F)cc2)c2ccccc2S1 (centres undefined) do in these assays?
ATXN viability: inactive; USP1 inh: -31.4%; ATXN2 expr inh: -10.9%

How did CCN(C(=O)CSc1cc(C)c2ccc(OC)cc2n1)C1CCS(=O)(=O)C1 (centres undefined) do in these assays?
ATXN viability: inactive; IL-1B inflam inh: -10.6; USP1 inh: -18.3%; ATXN2 expr inh: 8.2%; USP2a block: 7.4%

How did O=C(CCSc1ccccc1Cl)Nc1cccc([N+](=O)[O-])c1 do in these assays?
ATXN viability: inactive; IL-1B inflam inh: -149.6*; USP1 inh: -26.0%; USP2a block: -1.6%

What do the screens show for `CCOc1ccccc1Nc1sc(C(=O)c2ccc(Cl)cc2)c(N)c1C(=O)NCCc1ccccc1`?
ATXN viability: inactive; USP1 inh: -21.5%; ATXN2 expr inh: 10.9%

Results for O=c1c2ccccc2c(-c2ccccc2)nn1-c1ccc(Cl)c(Cl)c1 ?
ATXN viability: inactive; IL-1B inflam inh: -8.5; USP1 inh: -14.9%; ATXN2 expr inh: -20.1%; USP2a block: 0.0%

Results for CC(C)Cc1nc2oc3c(NCCCN4CCOCC4)ncnc3c2c2c1CCC2 ?
ATXN viability: inactive; IL-1B inflam inh: -59.2*; USP1 inh: -11.6%; ATXN2 expr inh: -1.6%; USP2a block: -0.3%

How did COc1ccc(S(=O)(=O)N2CCN(C(=O)Cc3ccsc3)CC2)cc1 do in these assays?
ATXN viability: inactive; IL-1B inflam inh: -6.4; USP1 inh: -11.8%; ATXN2 expr inh: 4.1%; USP2a block: -0.5%

Results for O=Nc1c(O)n(Cc2ccc(Cl)cc2Cl)c2ccccc12 ?
ATXN viability: inactive; IL-1B inflam inh: -58.0*; USP1 inh: -18.0%; ATXN2 expr inh: 0.7%; USP2a block: 0.0%

Results for Cc1sc2nc(-c3ccc(Br)cc3)oc(=O)c2c1C ?
ATXN viability: inactive; IL-1B inflam inh: 12.1; USP1 inh: -4.8%; ATXN2 expr inh: 23.3%; USP2a block: -0.2%

How did O=C1S/C(=C/c2ccccc2F)C(=O)N1CCN=C1NS(=O)(=O)c2ccccc21 do in these assays?
ATXN viability: inactive; IL-1B inflam inh: -97.4*; USP1 inh: -4.9%; ATXN2 expr inh: 0.8%; USP2a block: 1.7%

What do the screens show for `CC1CCCC(C)N1C(=O)COC(=O)CNC(=O)c1ccccc1` (centres undefined)?
ATXN viability: inconclusive; IL-1B inflam inh: -8.3; USP1 inh: -9.2%; ATXN2 expr inh: -0.3%; USP2a block: 2.1%

What do the screens show for `COc1ccc(C)cc1NC(=O)c1ccc([N+](=O)[O-])cc1[N+](=O)[O-]`?
ATXN viability: inactive; IL-1B inflam inh: 41.8; USP1 inh: -8.9%; ATXN2 expr inh: -26.2%; USP2a block: -0.1%

How did CN(C)c1ccc(NC(=O)Nc2nc(C(N)C3CCCCC3)cs2)cc1 (centres undefined) do in these assays?
ATXN viability: inconclusive; IL-1B inflam inh: -60.3*; ATXN2 expr inh: inconclusive

Results for O=C1C(Cc2ccccc2)Nc2ncnc(N3CCN(c4ccccc4)CC3)c2N1Cc1ccc(Cl)cc1 (centres undefined) ?
ATXN viability: inactive; IL-1B inflam inh: -56.4*; USP1 inh: -22.8%; ATXN2 expr inh: 2.9%; USP2a block: -5.2%

How did O=C(COc1ccc(Cl)cc1)NCCc1csc(-c2ccc(C(F)(F)F)cc2)n1 do in these assays?
USP1 inh: -5.0%

What do the screens show for `C=CCC[C@@H](Cc1ccc(F)cc1)C(=O)OC[C@H](Cc1c[nH]c2ccccc12)NC(=O)[C@H](CC=C)CC(=O)N(CCO)Cc1ccccc1`?
ATXN viability: 22.4µM*; IL-1B inflam inh: -7.0; USP1 inh: -9.6%; ATXN2 expr inh: -17.4%; USP2a block: -18.4%

What do the screens show for `Cc1ccc(NC(=O)Nc2cccc([N+](=O)[O-])c2)cc1F`?
ATXN viability: inactive; IL-1B inflam inh: -94.7*; USP1 inh: -19.1%; ATXN2 expr inh: -24.9%; USP2a block: 1.4%

What do the screens show for `CC(C)CCNC(=O)C(c1ccc(O)cc1)N(C(=O)C1COc2ccccc2O1)c1cccc(O)c1` (centres undefined)?
ATXN viability: inactive; IL-1B inflam inh: -76.3*; USP1 inh: -25.6%; ATXN2 expr inh: -33.6%; USP2a block: -0.5%

Results for CC(C)NC(=O)CCCc1cn(C)c2ccccc12 ?
ATXN viability: inactive; IL-1B inflam inh: -1.9; USP1 inh: -16.9%; ATXN2 expr inh: 2.7%; USP2a block: -1.5%

What do the screens show for `CC(C)(O)CCc1ccc(OCc2cc(-c3cccc(OC(F)F)c3)c3ncccc3c2)cc1`?
ATXN2 expr inh: 3.6%

How did O=C1OC(=O)c2cc([N+](=O)[O-])ccc21 do in these assays?
ATXN viability: inactive; IL-1B inflam inh: -53.6*; USP1 inh: -23.8%; ATXN2 expr inh: 1.2%; USP2a block: -0.2%

How did CC1CCC(C(C)C)C(OC(=O)C[n+]2cc(-c3ccc(Cl)cc3)n3c2CCC3)C1 (centres undefined) do in these assays?
ATXN viability: inactive; IL-1B inflam inh: -86.1*; USP1 inh: -8.6%; ATXN2 expr inh: inconclusive; USP2a block: 0.4%

Results for O=C(OCn1ncc(Cl)c(Cl)c1=O)c1ccc(C(F)(F)F)cc1 ?
ATXN viability: inconclusive; IL-1B inflam inh: -99.2*; USP1 inh: inconclusive; ATXN2 expr inh: inconclusive; USP2a block: 0.3%

How did COc1ccc2ccccc2c1C1CC(=O)N2CN(C3CCCCC3)CSC2=C1C#N (centres undefined) do in these assays?
ATXN viability: inactive; IL-1B inflam inh: 11.3; USP1 inh: inconclusive; ATXN2 expr inh: -6.4%; USP2a block: -0.8%

What do the screens show for `COc1ccc(C[C@H]2CN3C(=NC[C@@H]3Cc3ccc(O)cc3)N2C[C@H](C)NC(=O)c2ccc(C)c(Br)c2)cc1`?
ATXN viability: 22.4µM*; IL-1B inflam inh: inconclusive; USP1 inh: 17.3%; ATXN2 expr inh: inconclusive; USP2a block: -3.3%

How did COc1ccccc1[C@]1(C)ON(c2ccccc2C(F)(F)F)C1=O do in these assays?
ATXN viability: inconclusive; IL-1B inflam inh: -99.8*; USP1 inh: -13.0%; ATXN2 expr inh: inconclusive; USP2a block: 3.2%

How did CCC(=NCc1ccc(Cl)c(Cl)c1)c1nc(-c2ccco2)oc1O do in these assays?
ATXN viability: inactive; IL-1B inflam inh: -63.6*; USP1 inh: -22.1%; ATXN2 expr inh: -9.5%; USP2a block: -2.5%

What do the screens show for `CC(OC(=O)/C=C/c1ccco1)C(=O)NC1CCCCC1C` (centres undefined)?
ATXN viability: inactive; IL-1B inflam inh: 15.5; USP1 inh: -6.8%; ATXN2 expr inh: -18.2%; USP2a block: -1.0%

How did O=C(CCN1Cc2ccccc2C1)c1ccc2c(c1)OCCO2 do in these assays?
IL-1B inflam inh: -89.6*; USP1 inh: -13.4%; ATXN2 expr inh: inconclusive; USP2a block: -6.2%

Results for Nc1ccc2c(c1)C(=NO)c1cc([N+](=O)[O-])ccc1-2 ?
ATXN viability: inconclusive; IL-1B inflam inh: -73.4*; USP1 inh: -7.4%; ATXN2 expr inh: inconclusive

How did CCOc1ccc(S(=O)(=O)N(CC(=O)NCCSCc2ccccc2)c2ccccc2)cc1 do in these assays?
ATXN viability: inactive; USP1 inh: -19.1%; ATXN2 expr inh: -0.5%

Results for CC(C)NC(=O)c1cn(C2CCCN(C(=O)c3cc4ccccc4oc3=O)C2)nn1 (centres undefined) ?
ATXN viability: inactive
